# Source: paper PMC7862700, “An all-to-all approach to the identification of sequence-specific readers for epigenetic DNA modifications on cytosine”
# Columns and labels:
# Experiment in all cases: DAPPL (digital affinity profiling via proximity ligation, sequencing); 10 mM Tris-HCl pH 7.5, 50 mM NaCl, 1 mM DTT, 4% glycerol, room temperature, 30 min; GST-TFs on glutathione beads, 16-mer random dsDNA library, 0.1% formaldehyde crosslink after washing; high values mean tight binding
# Conditions in all cases: protein: recombinant; tags: N-terminal GST; dsDNA, one strand shown
# [1] = target: T1, ELK1 (Homo sapiens, UniProt P19419 1-428)
# T1 sequence: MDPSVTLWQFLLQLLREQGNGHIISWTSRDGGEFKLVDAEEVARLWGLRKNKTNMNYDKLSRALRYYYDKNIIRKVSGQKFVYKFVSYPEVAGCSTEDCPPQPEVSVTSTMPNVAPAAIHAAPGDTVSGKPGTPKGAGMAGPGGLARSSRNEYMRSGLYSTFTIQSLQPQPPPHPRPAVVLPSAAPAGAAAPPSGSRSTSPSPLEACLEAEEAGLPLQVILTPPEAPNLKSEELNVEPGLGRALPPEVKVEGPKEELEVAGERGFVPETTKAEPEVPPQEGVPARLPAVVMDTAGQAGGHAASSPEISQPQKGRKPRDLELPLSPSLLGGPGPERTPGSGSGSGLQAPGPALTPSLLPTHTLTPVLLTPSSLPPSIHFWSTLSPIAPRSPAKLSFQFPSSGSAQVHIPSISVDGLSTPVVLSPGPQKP
# Method in brief: (§1)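 Yeast served to express human transcription factors as GST fusions, which were then captured on glutathione beads and labelled with DNA barcodes. Pooled with a tag-only sample, they were incubated with 200 nmole of a 16-mer random double-stranded DNA library for 30 min at room temperature in Tris/NaCl/DTT/glycerol buffer, washed, crosslinked with 0.1% formaldehyde, ligated by proximity, amplified by PCR and sequenced. Dividing each hexamer's read frequency for a factor by its frequency for the tag-only sample gives the binding signal.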
# [2] = target: T2, GABPA (Homo sapiens, UniProt Q06546 1-454)
# T2 sequence: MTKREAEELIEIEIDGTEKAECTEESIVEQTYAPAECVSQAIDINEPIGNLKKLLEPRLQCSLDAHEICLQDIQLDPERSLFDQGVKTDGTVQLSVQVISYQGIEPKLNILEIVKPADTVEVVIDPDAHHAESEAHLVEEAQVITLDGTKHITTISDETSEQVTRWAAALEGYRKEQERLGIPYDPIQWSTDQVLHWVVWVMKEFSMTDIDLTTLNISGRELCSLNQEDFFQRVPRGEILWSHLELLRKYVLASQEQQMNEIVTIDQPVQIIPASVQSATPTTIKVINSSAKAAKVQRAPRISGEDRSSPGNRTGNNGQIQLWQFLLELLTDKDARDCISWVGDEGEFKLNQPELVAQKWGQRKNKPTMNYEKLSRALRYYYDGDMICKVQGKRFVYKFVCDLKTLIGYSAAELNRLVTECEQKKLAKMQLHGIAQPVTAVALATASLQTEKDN
# Method in brief: as §1
# [3] = target: T3, ERG (Homo sapiens, UniProt P11308 1-479)
# T3 sequence: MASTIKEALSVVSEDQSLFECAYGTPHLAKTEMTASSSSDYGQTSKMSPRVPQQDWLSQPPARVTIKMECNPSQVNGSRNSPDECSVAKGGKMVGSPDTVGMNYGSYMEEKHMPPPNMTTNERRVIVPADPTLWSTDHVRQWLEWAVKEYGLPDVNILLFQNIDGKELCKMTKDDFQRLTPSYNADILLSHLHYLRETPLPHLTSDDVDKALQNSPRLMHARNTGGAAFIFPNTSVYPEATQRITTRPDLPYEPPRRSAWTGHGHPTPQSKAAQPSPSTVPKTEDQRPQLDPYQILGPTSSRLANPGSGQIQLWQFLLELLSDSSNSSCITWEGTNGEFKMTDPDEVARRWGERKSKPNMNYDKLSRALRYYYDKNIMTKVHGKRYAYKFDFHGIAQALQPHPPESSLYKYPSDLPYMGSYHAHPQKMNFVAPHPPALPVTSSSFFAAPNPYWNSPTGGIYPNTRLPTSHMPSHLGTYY
# Method in brief: as §1
# [4] = target: ELF1 (Homo sapiens, UniProt P32519 1-619)
# Method in brief: as §1
# [5] = target: T4, EHF (Homo sapiens, UniProt Q9NZC4 1-300)
# T4 sequence: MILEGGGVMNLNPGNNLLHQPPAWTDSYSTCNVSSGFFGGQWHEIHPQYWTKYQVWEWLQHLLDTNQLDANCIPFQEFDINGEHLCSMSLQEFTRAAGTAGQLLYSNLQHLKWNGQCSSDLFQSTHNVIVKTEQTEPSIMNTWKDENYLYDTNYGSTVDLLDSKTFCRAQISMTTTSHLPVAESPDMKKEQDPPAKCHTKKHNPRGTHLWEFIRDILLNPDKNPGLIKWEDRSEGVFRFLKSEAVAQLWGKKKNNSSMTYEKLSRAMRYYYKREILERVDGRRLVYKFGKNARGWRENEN
# Method in brief: as §1
# [6] = target: SPIB (Homo sapiens, UniProt Q01892 1-262)
# Method in brief: as §1
# [7] = target: ETV5 (Homo sapiens, UniProt P41161 1-510)
# Method in brief: as §1
# [8] = target: ELF4 (Homo sapiens, UniProt Q99607 1-663)
# Method in brief: as §1
# [9] = target: T5, ELK4 (Homo sapiens, UniProt P28324-2 1-405)
# T5 sequence: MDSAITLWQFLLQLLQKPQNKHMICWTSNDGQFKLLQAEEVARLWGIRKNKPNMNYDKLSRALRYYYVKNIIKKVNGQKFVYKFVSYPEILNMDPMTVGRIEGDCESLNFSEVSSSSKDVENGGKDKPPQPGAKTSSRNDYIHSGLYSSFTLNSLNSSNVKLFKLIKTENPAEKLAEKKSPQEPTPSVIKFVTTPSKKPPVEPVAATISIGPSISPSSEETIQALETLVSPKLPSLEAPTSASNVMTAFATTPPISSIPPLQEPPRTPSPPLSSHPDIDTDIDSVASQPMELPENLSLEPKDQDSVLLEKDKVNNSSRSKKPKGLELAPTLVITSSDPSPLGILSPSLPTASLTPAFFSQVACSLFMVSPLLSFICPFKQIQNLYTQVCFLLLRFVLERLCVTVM
# Method in brief: as §1
# [10] = target: T6, ETV2 (Homo sapiens, UniProt O00321 1-342)
# T6 sequence: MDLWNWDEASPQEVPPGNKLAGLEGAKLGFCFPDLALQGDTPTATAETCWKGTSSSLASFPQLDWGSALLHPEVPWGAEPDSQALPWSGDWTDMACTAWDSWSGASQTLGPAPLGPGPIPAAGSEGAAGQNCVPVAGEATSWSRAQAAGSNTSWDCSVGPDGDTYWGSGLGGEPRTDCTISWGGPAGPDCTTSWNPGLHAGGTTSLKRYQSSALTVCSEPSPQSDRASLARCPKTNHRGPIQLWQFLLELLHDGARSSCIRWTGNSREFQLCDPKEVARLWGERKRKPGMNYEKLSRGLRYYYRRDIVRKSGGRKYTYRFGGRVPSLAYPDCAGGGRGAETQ
# Method in brief: as §1
# [11] = target: ETV1 (Homo sapiens, UniProt P50549 1-477)
# Method in brief: as §1
# [12] = target: T7, ETV3L (Homo sapiens, UniProt Q6ZN32 1-361)
# T7 sequence: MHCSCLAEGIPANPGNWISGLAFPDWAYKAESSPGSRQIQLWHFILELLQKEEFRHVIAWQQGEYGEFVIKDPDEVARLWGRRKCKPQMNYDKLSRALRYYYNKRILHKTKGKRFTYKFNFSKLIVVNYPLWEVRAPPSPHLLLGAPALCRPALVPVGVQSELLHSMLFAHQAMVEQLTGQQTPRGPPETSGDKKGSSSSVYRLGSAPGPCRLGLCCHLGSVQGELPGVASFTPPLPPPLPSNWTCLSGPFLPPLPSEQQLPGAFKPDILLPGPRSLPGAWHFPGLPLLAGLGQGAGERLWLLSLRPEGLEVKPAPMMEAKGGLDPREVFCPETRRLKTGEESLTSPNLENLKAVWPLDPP
# Method in brief: as §1
# [13] = target: T8, ETS2 (Homo sapiens, UniProt P15036 1-469)
# T8 sequence: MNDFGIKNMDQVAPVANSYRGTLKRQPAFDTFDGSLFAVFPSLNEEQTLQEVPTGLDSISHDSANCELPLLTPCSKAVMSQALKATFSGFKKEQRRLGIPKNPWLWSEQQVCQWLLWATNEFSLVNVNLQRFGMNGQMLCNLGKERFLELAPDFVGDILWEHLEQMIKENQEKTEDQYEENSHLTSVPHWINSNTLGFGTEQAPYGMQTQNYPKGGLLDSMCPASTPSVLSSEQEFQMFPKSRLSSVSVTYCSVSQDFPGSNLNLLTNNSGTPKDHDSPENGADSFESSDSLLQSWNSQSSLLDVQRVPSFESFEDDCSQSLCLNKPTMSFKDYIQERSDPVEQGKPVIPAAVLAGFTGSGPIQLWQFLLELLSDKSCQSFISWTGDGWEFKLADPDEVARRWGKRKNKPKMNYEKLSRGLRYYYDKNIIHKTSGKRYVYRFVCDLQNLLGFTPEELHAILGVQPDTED
# Method in brief: as §1
# [14] = target: T9, SPDEF (Homo sapiens, UniProt O95238 1-335)
# T9 sequence: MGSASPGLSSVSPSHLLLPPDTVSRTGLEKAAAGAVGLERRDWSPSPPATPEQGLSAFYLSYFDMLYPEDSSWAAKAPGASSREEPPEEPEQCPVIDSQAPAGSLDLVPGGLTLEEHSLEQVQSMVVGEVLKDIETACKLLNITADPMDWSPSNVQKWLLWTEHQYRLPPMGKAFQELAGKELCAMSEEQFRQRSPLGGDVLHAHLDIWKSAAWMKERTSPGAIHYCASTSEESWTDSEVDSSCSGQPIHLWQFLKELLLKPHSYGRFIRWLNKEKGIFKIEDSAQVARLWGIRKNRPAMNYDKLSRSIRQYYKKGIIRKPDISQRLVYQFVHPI
# Method in brief: as §1
# [15] = target: T10, ETV7 (Homo sapiens, UniProt Q9Y603 1-341)
# T10 sequence: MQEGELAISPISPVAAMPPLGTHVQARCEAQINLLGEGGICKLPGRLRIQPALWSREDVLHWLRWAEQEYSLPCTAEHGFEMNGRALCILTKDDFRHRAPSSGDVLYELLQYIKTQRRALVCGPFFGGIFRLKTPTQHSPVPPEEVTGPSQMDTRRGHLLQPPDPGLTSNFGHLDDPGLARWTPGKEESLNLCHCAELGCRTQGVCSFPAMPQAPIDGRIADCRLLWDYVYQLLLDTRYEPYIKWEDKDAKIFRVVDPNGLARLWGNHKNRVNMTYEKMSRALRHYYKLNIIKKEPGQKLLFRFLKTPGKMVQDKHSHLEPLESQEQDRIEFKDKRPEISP
# Method in brief: as §1
# [16] = target: T11, ETV3 (Homo sapiens, UniProt P41162-2 1-143)
# T11 sequence: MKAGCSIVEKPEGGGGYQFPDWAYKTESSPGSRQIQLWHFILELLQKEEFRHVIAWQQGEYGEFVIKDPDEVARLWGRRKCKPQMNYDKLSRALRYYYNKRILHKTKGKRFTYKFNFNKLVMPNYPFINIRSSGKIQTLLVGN
# Method in brief: as §1
# [17] = target: ETV6 (Homo sapiens, UniProt P41212 1-452)
# Method in brief: as §1
# Chain of ETV5 (P41161 whole entry): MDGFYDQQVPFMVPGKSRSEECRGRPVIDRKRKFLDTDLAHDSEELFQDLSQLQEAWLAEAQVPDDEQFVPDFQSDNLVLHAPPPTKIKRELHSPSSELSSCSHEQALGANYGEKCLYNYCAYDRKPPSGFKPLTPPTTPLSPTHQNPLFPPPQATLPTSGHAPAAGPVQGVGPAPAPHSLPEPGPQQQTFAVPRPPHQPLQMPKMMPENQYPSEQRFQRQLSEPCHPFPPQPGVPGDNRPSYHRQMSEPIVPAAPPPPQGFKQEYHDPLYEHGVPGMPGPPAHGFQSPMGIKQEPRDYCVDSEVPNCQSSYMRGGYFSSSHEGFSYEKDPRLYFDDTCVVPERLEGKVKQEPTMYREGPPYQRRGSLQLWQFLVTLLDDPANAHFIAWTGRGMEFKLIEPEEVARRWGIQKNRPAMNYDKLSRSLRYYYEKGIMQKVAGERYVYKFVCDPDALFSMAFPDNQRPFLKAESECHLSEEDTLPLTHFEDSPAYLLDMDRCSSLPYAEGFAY
# Chain of ETV1 (P50549 whole entry): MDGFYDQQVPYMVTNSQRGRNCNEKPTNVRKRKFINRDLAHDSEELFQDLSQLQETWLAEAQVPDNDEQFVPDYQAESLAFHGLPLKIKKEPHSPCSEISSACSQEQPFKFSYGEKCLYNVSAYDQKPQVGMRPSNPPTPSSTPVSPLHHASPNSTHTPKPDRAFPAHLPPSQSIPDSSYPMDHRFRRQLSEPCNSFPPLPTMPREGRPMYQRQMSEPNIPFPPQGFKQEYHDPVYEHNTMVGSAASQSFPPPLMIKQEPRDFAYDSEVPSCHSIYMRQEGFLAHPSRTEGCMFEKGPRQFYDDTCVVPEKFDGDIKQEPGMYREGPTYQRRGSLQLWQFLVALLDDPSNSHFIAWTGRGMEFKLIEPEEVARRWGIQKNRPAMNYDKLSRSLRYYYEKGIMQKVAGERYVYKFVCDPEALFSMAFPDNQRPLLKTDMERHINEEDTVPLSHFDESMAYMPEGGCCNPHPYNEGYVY
# Chain of ELF4 (Q99607 whole entry): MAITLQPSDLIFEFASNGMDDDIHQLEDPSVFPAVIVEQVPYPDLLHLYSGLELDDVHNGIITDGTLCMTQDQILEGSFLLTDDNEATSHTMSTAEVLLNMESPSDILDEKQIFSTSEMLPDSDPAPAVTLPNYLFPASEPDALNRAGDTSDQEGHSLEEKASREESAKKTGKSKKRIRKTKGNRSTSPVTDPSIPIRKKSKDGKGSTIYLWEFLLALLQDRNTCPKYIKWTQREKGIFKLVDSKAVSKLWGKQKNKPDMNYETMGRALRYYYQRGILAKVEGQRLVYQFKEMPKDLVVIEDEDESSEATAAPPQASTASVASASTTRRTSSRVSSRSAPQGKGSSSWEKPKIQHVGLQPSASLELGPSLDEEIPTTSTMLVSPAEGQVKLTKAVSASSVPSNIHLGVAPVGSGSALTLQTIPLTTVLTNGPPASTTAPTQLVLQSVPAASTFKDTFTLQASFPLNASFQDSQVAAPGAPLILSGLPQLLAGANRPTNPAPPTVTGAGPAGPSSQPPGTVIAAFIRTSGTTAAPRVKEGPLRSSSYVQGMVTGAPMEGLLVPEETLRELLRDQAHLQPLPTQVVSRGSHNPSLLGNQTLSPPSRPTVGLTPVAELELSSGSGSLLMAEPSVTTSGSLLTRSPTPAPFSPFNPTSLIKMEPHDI
# Chain of ELF1 (P32519 whole entry): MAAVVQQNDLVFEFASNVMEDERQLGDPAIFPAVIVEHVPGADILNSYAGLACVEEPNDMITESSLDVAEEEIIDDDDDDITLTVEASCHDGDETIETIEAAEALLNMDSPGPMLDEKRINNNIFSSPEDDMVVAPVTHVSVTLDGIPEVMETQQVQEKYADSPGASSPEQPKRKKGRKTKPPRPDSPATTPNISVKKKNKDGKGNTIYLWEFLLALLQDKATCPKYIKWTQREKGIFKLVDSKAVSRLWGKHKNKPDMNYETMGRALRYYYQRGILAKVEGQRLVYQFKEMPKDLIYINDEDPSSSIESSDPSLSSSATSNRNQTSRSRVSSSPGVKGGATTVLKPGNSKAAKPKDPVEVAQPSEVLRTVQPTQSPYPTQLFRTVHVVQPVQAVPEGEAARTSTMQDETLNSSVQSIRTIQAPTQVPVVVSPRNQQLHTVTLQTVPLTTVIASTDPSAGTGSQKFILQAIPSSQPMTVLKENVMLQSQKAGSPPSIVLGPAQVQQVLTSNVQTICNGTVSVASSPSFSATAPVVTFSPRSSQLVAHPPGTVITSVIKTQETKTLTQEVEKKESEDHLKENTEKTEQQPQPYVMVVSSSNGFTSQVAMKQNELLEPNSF
# Chain of ETV6 (P41212 whole entry): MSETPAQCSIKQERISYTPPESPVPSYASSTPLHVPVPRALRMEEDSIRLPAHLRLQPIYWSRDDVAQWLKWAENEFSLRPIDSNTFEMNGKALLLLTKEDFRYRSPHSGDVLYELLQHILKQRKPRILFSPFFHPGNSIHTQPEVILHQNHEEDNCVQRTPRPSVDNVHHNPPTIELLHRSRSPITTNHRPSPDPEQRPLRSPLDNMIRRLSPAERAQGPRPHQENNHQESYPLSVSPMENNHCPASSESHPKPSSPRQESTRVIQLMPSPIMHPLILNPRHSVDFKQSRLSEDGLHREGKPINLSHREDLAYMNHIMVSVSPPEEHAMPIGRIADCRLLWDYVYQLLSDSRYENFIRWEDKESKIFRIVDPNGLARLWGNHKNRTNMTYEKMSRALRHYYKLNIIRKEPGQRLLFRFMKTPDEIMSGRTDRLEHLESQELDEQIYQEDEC
# Chain of SPIB (Q01892 whole entry): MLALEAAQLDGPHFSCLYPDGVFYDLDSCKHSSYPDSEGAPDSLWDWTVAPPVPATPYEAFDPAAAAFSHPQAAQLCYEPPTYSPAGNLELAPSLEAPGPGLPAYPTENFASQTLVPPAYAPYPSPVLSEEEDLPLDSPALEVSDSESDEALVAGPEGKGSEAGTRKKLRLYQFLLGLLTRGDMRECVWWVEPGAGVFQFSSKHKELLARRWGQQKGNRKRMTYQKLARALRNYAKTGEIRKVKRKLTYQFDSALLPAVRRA
sequence,measurement,setting,value
CTGGGC,binding signal,[1],"1.08 fold enrichment (6-mer frequency, TF over GST control)"
same,binding signal,[2],"1.09 fold enrichment (6-mer frequency, TF over GST control)"
same,binding signal,[3],"1.04 fold enrichment (6-mer frequency, TF over GST control)"
same,binding signal,[4],"1.24 fold enrichment (6-mer frequency, TF over GST control)"
same,binding signal,[5],"1.01 fold enrichment (6-mer frequency, TF over GST control)"
same,binding signal,[6],"1.03 fold enrichment (6-mer frequency, TF over GST control)"
same,binding signal,[7],"1.04 fold enrichment (6-mer frequency, TF over GST control)"
same,binding signal,[8],"1.07 fold enrichment (6-mer frequency, TF over GST control)"
same,binding signal,[9],"1.11 fold enrichment (6-mer frequency, TF over GST control)"
same,binding signal,[10],"1.13 fold enrichment (6-mer frequency, TF over GST control)"
same,binding signal,[11],"1 fold enrichment (6-mer frequency, TF over GST control)"
same,binding signal,[12],"1.12 fold enrichment (6-mer frequency, TF over GST control)"
same,binding signal,[13],"1.03 fold enrichment (6-mer frequency, TF over GST control)"
same,binding signal,[14],"1 fold enrichment (6-mer frequency, TF over GST control)"
same,binding signal,[15],"1.24 fold enrichment (6-mer frequency, TF over GST control)"
same,binding signal,[16],"1.03 fold enrichment (6-mer frequency, TF over GST control)"
same,binding signal,[17],"1.03 fold enrichment (6-mer frequency, TF over GST control)"
